Dicer inh: inhibitors of human Dicer processing of pre-microRNA; hit rate 6% among 47,000; AID 1347074; cat-ELCCA pre-miR-21 Dicer processing, chemiluminescence; stronger effect = higher value; Q9UPY3; z-score at 25 µM; in the data active means z-score above about 3, passing the limit was not always enough;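 further: plate controls were vehicle for no effect and no enzyme for full effect; higher signal means more uncleaved substrate so more Dicer inhibition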
Target sequence (Q9UPY3 whole entry, looked up): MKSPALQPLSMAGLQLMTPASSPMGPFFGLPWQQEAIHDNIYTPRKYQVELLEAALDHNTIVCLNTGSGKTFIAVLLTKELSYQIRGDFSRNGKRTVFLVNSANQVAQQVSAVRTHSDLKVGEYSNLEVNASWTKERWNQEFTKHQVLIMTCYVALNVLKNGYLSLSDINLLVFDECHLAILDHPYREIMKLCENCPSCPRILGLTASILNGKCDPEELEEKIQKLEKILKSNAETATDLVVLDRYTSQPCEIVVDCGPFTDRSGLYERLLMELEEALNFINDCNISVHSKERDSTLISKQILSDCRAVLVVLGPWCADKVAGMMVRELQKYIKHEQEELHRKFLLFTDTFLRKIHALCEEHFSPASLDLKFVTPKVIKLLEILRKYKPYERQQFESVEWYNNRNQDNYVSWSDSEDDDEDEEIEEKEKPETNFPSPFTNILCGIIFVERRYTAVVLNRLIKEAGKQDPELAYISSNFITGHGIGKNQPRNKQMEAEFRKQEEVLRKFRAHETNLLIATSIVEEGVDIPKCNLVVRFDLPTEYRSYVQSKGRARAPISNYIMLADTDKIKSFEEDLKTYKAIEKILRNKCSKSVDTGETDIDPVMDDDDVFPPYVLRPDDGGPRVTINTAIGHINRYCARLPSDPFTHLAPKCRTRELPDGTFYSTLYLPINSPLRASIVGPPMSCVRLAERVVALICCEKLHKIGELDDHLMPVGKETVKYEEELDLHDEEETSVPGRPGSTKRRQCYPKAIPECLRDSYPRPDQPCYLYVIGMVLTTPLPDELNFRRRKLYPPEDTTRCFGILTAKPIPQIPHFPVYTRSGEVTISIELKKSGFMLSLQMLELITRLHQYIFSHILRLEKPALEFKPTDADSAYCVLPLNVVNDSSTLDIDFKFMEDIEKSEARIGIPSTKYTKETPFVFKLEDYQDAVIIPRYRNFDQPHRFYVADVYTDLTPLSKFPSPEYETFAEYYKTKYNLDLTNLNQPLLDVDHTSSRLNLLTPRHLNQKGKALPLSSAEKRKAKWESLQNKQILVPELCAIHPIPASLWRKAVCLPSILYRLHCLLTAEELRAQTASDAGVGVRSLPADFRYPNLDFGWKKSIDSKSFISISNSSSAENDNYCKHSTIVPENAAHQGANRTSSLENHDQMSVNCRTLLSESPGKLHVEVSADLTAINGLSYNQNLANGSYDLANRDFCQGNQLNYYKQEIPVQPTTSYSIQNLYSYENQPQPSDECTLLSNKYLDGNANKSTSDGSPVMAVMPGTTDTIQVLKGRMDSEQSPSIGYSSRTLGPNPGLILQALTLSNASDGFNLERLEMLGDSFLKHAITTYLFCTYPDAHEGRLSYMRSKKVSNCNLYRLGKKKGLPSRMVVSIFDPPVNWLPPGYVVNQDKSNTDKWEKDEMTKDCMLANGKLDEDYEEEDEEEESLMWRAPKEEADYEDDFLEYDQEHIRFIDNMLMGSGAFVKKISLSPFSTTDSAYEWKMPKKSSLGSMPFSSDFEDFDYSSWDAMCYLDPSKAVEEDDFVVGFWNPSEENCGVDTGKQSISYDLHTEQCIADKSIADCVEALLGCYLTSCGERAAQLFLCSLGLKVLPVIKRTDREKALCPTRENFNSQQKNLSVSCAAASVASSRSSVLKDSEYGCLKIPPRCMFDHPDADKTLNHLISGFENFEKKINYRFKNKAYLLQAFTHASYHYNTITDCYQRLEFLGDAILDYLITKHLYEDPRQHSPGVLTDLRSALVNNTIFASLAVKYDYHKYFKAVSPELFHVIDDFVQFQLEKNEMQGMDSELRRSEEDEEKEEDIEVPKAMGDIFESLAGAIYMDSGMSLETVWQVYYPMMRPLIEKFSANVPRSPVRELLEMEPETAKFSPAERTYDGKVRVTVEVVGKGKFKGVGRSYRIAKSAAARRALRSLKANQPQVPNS
* = called active by the depositor. Shown is part of a subset that was picked to be rich in hits.

What do the screens show for `Cc1nc(-c2ccc(S(=O)(=O)N3CCN(c4ncnc5scc(-c6ccccc6)c45)CC3)s2)cs1`?
Dicer inh: -1

How did O=S(=O)(Nc1cccc(-c2cn3ccccc3n2)c1)c1ccc(Br)cc1 do in these assays?
Dicer inh: 4.4*

What do the screens show for `CC(=O)c1ccc(NC(=O)CN2CCN(CC(=O)Nc3ccc(C(C)=O)cc3)CC2)cc1`?
Dicer inh: 1.6

Results for O=c1nc(N2CCOCC2)nc(Nc2ccccc2)[nH]1 ?
Dicer inh: 8.3*

Results for CCOC(=O)COc1ccc2c(C)c(Cc3c(Cl)cccc3Cl)c(=O)oc2c1 ?
Dicer inh: 3.3*

What do the screens show for `CN(C)/C=C1/N=C(c2ccccc2)OC1=O`?
Dicer inh: 1.1

Results for O=C(/C=C/C(=O)Oc1ccc(Cl)cc1Cl)Oc1ccc(Cl)cc1Cl ?
Dicer inh: 3.7*

What do the screens show for `CCOc1ccc(C2c3c(oc4ccccc4c3=O)C(=O)N2c2nncs2)cc1OCC` (stereo not drawn)?
Dicer inh: 1.9

What do the screens show for `COC(=O)c1ccccc1SC(CC(=O)c1ccccc1)c1ccc(F)cc1` (stereo not drawn)?
Dicer inh: -3.5

Results for COc1ccc2cc([C@@H](C)C(=O)O)ccc2c1 ?
Dicer inh: 0.98

What do the screens show for `COc1cc(C2c3c(oc4ccc(C)cc4c3=O)C(=O)N2Cc2ccc(C)cc2)ccc1O` (stereo not drawn)?
Dicer inh: -0.34

What do the screens show for `Cc1ccc(-c2nnc(SCC(=O)OC(C)C)o2)cc1`?
Dicer inh: 2

How did CC(=O)n1c2ccc(F)cc2c2nc3ccccc3nc21 do in these assays?
Dicer inh: -0.29

How did Cc1ccc(C(=O)/C=C/OC(=O)c2ccc(Cl)cc2)cc1 do in these assays?
Dicer inh: 2.3

What do the screens show for `O=S(=O)(c1ccc(NC(=S)N/N=C/c2ccccn2)cc1)N1CCCCC1`?
Dicer inh: 4.2*

What do the screens show for `CCOC(=O)c1sc2nc(C3CC3)cc(-c3ccc(OC)cc3)c2c1N`?
Dicer inh: 0.7

How did CS(=O)(=O)c1ccc2nc(NC(=O)Oc3ccccc3)sc2c1 do in these assays?
Dicer inh: 2.5

What do the screens show for `COc1ccccc1C1CC(=O)C2=C(C1)NC(C)=C(C(=O)OC(C)C)C2c1coc2ccccc2c1=O` (stereo not drawn)?
Dicer inh: 0.03

Results for Cc1onc(-c2c(Cl)cccc2Cl)c1NC(=O)NC(=O)c1c(Cl)cccc1Cl ?
Dicer inh: 0.74

How did O=C1c2cccc3c(N4CCOCC4)ccc(c23)C(=O)N1c1cc(Cl)ccc1O do in these assays?
Dicer inh: 8.3*

How did O=C(Nc1ncccn1)c1ccc(Cl)cc1 do in these assays?
Dicer inh: -0.85

How did CCOC(=O)c1cn(Cc2ccccc2)c2cc(C)nn2c1=O do in these assays?
Dicer inh: -0.01

What do the screens show for `Cc1ccc(N2C(=O)C3C4c5ccccc5C(C(=O)O)(c5ccccc54)C3C2=O)cc1` (stereo not drawn)?
Dicer inh: 1.6

Results for O=[N+]([O-])C1=Cc2cc(Cl)ccc2OC1c1c(Cl)cccc1Cl (stereo not drawn) ?
Dicer inh: 2.3

Results for S=C(NCCc1ccccc1)N/N=C/c1c(-c2ccc(Cl)cc2)[nH]c2ccccc12 ?
Dicer inh: 3.7*

Results for Nc1ncnc2c1nc(SCC(=O)O)n2Cc1ccccc1 ?
Dicer inh: -0.3

How did N#Cc1ccsc1NC(=O)CCC(=O)O do in these assays?
Dicer inh: 0.24

Results for Brc1cc(Br)c2[nH]c3c(Br)cc(Br)cc3c2c1 ?
Dicer inh: 0.81

What do the screens show for `CC(=O)OCCS(=O)(=O)c1ccc(C(F)(F)F)cn1`?
Dicer inh: -0.79

What do the screens show for `O=S(=O)(Nc1nc2ccccc2nc1Nc1ccc(Cl)cc1)c1ccccc1`?
Dicer inh: 0.86

Results for Nc1n[nH]c(-c2ccccc2)c1-c1ccccc1 ?
Dicer inh: 3.5*

How did Cc1ccc(-c2nc(-c3ccccn3)no2)cc1C do in these assays?
Dicer inh: 0.41

Results for CCSCCOC(=O)C1=C(C)NC2=C(C(=O)CCC2)C1c1ccc(CC)cc1 (stereo not drawn) ?
Dicer inh: 2.5

What do the screens show for `CCOC(=O)COc1c(C#N)sc2c1c(=O)n(-c1ccccc1)c(=S)n2-c1ccccc1`?
Dicer inh: -1

How did CC1C(c2ccccc2)OCCN1CN1C(=O)c2ccccc2C1=O (stereo not drawn) do in these assays?
Dicer inh: 3.7*

Results for Cc1nc2ccc(Br)cc2c(C(=O)O)c1I ?
Dicer inh: 1

How did C=CCn1nc2sc3ccccc3n2c(=O)c1=O do in these assays?
Dicer inh: 1.1

Results for O=C(CSc1nc2ccccc2nc1N1CCCCC1)N1CCN(C2CCCC2)CC1 ?
Dicer inh: 1.4

How did CNC(=O)Nc1ccc(C(C)(C)C)cc1Cl do in these assays?
Dicer inh: 5.1*

What do the screens show for `CC1=C(C(=O)OCCOC(C)C)C(c2ccc(C)o2)C2=C(CCCC2=O)N1` (stereo not drawn)?
Dicer inh: -0.28

How did COCCOC(=O)C1=C(C)NC2=C(C(=O)CC(c3ccccc3Cl)C2)C1c1ccc2c(c1)OCO2 (stereo not drawn) do in these assays?
Dicer inh: 2.1

Results for COc1cccc(C2C(C#N)=C3N=C(N)c4ccccc4N3C3=C2C(=O)CC(C)(C)C3)c1OC (stereo not drawn) ?
Dicer inh: 0.02

How did CC(C)(C)C(=O)Nc1nnc(-c2ccc(Br)cc2)s1 do in these assays?
Dicer inh: 1.3

What do the screens show for `S=C1SCN(Cc2ccccc2)CN1Cc1ccccc1`?
Dicer inh: -0.33

Results for Oc1ccc(Cl)cc1C(c1c[nH]c2ccccc12)c1c[nH]c2ccccc12 ?
Dicer inh: 4.3*

How did Cc1ccc(S(=O)(=O)N2CCN(S(=O)(=O)c3ccccc3)C2C(C)C)cc1 (stereo not drawn) do in these assays?
Dicer inh: -1.6

What do the screens show for `O=C(C[n+]1ccn2cccc2c1-c1ccccc1)c1ccccc1`?
Dicer inh: 0.07

How did COCCn1c2c(c(=O)[nH]c1=O)C(c1ccc(C(C)C)cc1)C1=C(N2)c2ccccc2C1=O (stereo not drawn) do in these assays?
Dicer inh: -0.25

How did O=[N+]([O-])c1ccc(Sc2n[nH]c(-c3cc(Cl)cc(Cl)c3)n2)nc1 do in these assays?
Dicer inh: 0.39

What do the screens show for `O=C(c1ccc(F)cc1)C(C(=O)N1CCN(C/C=C/c2ccccc2)CC1)n1ccccc1=O` (stereo not drawn)?
Dicer inh: -0.72

Results for Cc1cc(NC(=O)C2Sc3nnc(C)n3NC2c2ccc(F)cc2)ccc1Br (stereo not drawn) ?
Dicer inh: -0.31

Results for O=C1CCCC2=C1C(c1ccc3c(c1)OCO3)n1nc(-c3cccc(Cl)c3)nc1N2 (stereo not drawn) ?
Dicer inh: 4.1*

How did Cc1c2n(c3ccccc13)CC/C2=N\O do in these assays?
Dicer inh: 0.89

What do the screens show for `O=C(CS(=O)(=O)Nc1ccc(Cl)cc1)Nc1ccc(Cl)cc1`?
Dicer inh: 1.4

How did O=C1NCC(COc2cccc3ccccc23)O1 (stereo not drawn) do in these assays?
Dicer inh: 0.1

Results for CCOC(=O)Cc1csc(/N=C/NO)n1 ?
Dicer inh: -2.8

How did COC(=O)c1ccccc1C(=O)c1ccc(Cl)cc1 do in these assays?
Dicer inh: 1.1

How did COC(=O)C1=C(C)NC2=C(C(=O)CC(C)(C)C2)C1c1cnc[nH]1 (stereo not drawn) do in these assays?
Dicer inh: 0.44
